Test results published in the supplement of paper PMC3334620.
The full ranking holds about 33,000 sequences; the median of “E-score (-0.5 to 0.5)” is about -0.015, and the highest 2% start at about 0.3. This excerpt belongs to a sample that is enriched for the highest values.

Each sequence was assayed against T1, Abf1 (UniProt P14164) (assay: PBM E-score (8-mer binding enrichment) (E-score (-0.5 to 0.5)); higher = stronger / more preferred TF binding). Conditions: protein concentration: 200 nM; construct: GST-full length.
T1 sequence: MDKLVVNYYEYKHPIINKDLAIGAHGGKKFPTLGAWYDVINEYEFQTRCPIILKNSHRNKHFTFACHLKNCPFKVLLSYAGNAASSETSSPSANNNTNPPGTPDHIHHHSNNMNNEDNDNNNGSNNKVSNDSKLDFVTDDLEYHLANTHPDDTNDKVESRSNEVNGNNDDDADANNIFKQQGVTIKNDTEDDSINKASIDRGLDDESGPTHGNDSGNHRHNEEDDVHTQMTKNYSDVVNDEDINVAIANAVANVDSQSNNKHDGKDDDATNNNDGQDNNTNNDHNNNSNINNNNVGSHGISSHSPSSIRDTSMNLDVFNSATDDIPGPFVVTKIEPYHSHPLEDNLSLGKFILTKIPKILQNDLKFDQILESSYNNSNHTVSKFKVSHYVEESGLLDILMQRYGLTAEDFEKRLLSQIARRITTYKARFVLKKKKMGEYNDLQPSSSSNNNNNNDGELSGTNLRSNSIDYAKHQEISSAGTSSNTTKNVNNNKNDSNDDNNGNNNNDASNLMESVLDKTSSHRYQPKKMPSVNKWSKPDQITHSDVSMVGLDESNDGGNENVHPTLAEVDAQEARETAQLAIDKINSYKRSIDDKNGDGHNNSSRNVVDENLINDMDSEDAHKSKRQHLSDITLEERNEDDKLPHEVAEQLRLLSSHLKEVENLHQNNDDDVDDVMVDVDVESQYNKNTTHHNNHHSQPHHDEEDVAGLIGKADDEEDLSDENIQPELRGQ
Protocol: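 Universal 'all 10-mer' protein binding microarrays (Agilent AMADID 015681) probed with GST-tagged S. cerevisiae TFs (full-length or DBD) made by in vitro transcription/translation (PURExpress), about 100-200 nM. Bound TF was detected with fluorescent anti-GST. Each ungapped 8-mer (which stands for itself and its reverse complement) is scored by the PBM enrichment score (E-score), a modified Wilcoxon-Mann-Whitney statistic from -0.5 to +0.5, computed with the Universal PBM Analysis Suite. Scale: above 0.35 generally sequence-specific binding.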

Going from GTAAGAAA to ATCAGGGC, the “PBM E-score” value falls from 0.176 to -0.198.

Compared with CCATCGCA, CAATATTG is higher in “PBM E-score” value: -0.0576 for the first, 0.0635 for the second.

First: GGCCCTTA
Second: GTAAACCA
The “PBM E-score” value of the first is lower: -0.233 for the first, -0.0676 for the second.

Compared with GCTTTATA, ATTCGTAA is higher in “PBM E-score” value: -0.0302 for the first, 0.203 for the second.

Going from ATTCGTAC to CTTCGTCC, the “PBM E-score” value falls from 0.408 to 0.0852.

First: ATTCGTCA
Second: CTTCGTAC
The “PBM E-score” value of the first is lower: 0.164 for the first, 0.414 for the second.

Going from ATTCGTCG to ATTCGTCC, the “PBM E-score” value falls from 0.31 to 0.296.

Going from CTTCGTAA to ATTCGTAG, the “PBM E-score” value rises from 0.161 to 0.191.

Compared with GCGAGGAA, AGTGGCGA is higher in “PBM E-score” value: -0.0784 for the first, 0.0606 for the second.

First: CTGTTTGC
Second: CCTAAACA
The “PBM E-score” value of the first is higher: 0.0145 for the first, -0.224 for the second.

Compared with ATTCGGTC, GCAGGCAC is lower in “PBM E-score” value: 0.0175 for the first, -0.145 for the second.

Going from CCCTTTGA to CGACGTCA, the “PBM E-score” value rises from -0.125 to 0.123.

First: CACGAACC
Second: CACGGTTC
The “PBM E-score” value of the first is higher: 0.185 for the first, 0.154 for the second.

Compared with GCGTCACA, ACGTCAAT is higher in “PBM E-score” value: 0.02 for the first, 0.116 for the second.

First: ACGTCACA
Second: ACGTCACC
The “PBM E-score” value of the first is lower: 0.0823 for the first, 0.22 for the second.

Going from ACGTCACT to ACGTCACG, the “PBM E-score” value falls from 0.39 to 0.326.

First: AAGATAGG
Second: ACTTCAGC
The “PBM E-score” value of the first is lower: -0.151 for the first, -0.124 for the second.

Going from ATCAGGGA to ATATGTCA, the “PBM E-score” value rises from -0.0561 to 0.289.

Compared with CTATGTCA, CTATGTCC is lower in “PBM E-score” value: 0.31 for the first, -0.022 for the second.

First: GTATGTCA
Second: GAATGTCA
The “PBM E-score” value of the first is higher: 0.394 for the first, 0.278 for the second.

Compared with GGATGTCA, ATAAGGCA is lower in “PBM E-score” value: 0.171 for the first, 0.14 for the second.

Compared with ACAGGGGG, GGAAGGAC is higher in “PBM E-score” value: -0.357 for the first, 0.0147 for the second.

Going from AGACCATC to ATTAACCC, the “PBM E-score” value rises from -0.195 to -0.086.

First: CGTGTGAC
Second: CGTGTGAA
The “PBM E-score” value of the first is lower: 0.11 for the first, 0.311 for the second.

Going from AGTGTAAA to CGTGTAAA, the “PBM E-score” value rises from -0.00367 to 0.314.

First: CGTGTAAC
Second: TGTGTGAA
The “PBM E-score” value of the first is higher: 0.237 for the first, -0.234 for the second.

First: ATATGGTG
Second: CGTGACGC
The “PBM E-score” value of the first is lower: 0.0579 for the first, 0.152 for the second.

Compared with AGTGACGA, AGTGACGG is lower in “PBM E-score” value: 0.422 for the first, 0.1 for the second.

Going from GGTGACGA to CGTGACGA, the “PBM E-score” value rises from 0.276 to 0.351.

First: CGTGACCA
Second: CGGACATA
The “PBM E-score” value of the first is higher: 0.0961 for the first, 0.0662 for the second.

Compared with CATGGAGG, AACGGCAT is higher in “PBM E-score” value: -0.286 for the first, 0.226 for the second.

Going from CTGGTTGC to AAATCACC, the “PBM E-score” value rises from -0.0319 to 0.336.

First: AAATCACT
Second: AAATCACG
The “PBM E-score” value of the first is higher: 0.374 for the first, 0.284 for the second.

First: AAATCAAT
Second: CAATCACC
The “PBM E-score” value of the first is higher: 0.142 for the first, 0.0554 for the second.

First: AAATCACA
Second: CGAACCAA
The “PBM E-score” value of the first is lower: 0.0176 for the first, 0.0494 for the second.

Compared with ATCAGCGA, GGTTTTCA is higher in “PBM E-score” value: -0.0614 for the first, 0.167 for the second.

Compared with ACGAGCAT, GTCCTATA is lower in “PBM E-score” value: 0.00886 for the first, -0.0768 for the second.

First: AACGACAA
Second: TACGACAA
The “PBM E-score” value of the first is higher: 0.308 for the first, 0.298 for the second.

Going from GACGACAA to CACGACAC, the “PBM E-score” value falls from 0.347 to 0.296.

Going from TGCGACAA to GACGACAC, the “PBM E-score” value rises from 0.0936 to 0.252.

Compared with GGCGACAA, ACCGACAA is higher in “PBM E-score” value: 0.0843 for the first, 0.115 for the second.

First: AACGACAG
Second: CACGACAA
The “PBM E-score” value of the first is lower: 0.196 for the first, 0.25 for the second.

Going from AACGACAC to AACGACAT, the “PBM E-score” value rises from 0.238 to 0.346.

Going from TCAAGAGA to ACATCGTG, the “PBM E-score” value rises from 0.0894 to 0.185.

First: ACCCCTAC
Second: AAGAGGAA
The “PBM E-score” value of the first is lower: -0.271 for the first, -0.0719 for the second.

Going from GGCCCGTA to ACGGAGGG, the “PBM E-score” value rises from 0.0104 to 0.0212.

Compared with CACGCAGC, ACGTCTAG is higher in “PBM E-score” value: 0.00826 for the first, 0.167 for the second.

Going from CGATCACG to AGATCAAG, the “PBM E-score” value falls from 0.298 to 0.112.

Compared with GGATCACA, CGATCACA is higher in “PBM E-score” value: 0.00896 for the first, 0.161 for the second.

First: AGATCACA
Second: CGATCACC
The “PBM E-score” value of the first is higher: 0.138 for the first, 0.0211 for the second.

First: AGATCACG
Second: GGATCACC
The “PBM E-score” value of the first is higher: 0.35 for the first, 0.247 for the second.

Going from AGATCACT to AGATCAAT, the “PBM E-score” value falls from 0.437 to 0.12.

Going from AGATCACC to TGATCACA, the “PBM E-score” value falls from 0.311 to 0.292.

First: AGACGGGG
Second: GATCCTCA
The “PBM E-score” value of the first is higher: 0.0661 for the first, 0.019 for the second.

Compared with CTAATTCC, ATGACCTA is higher in “PBM E-score” value: 0.0379 for the first, 0.235 for the second.

Compared with ATACAACA, CAAATGAA is lower in “PBM E-score” value: 0.0798 for the first, -0.155 for the second.

Going from AAAGGATT to TGCAACCA, the “PBM E-score” value rises from -0.105 to -0.0685.

First: CGTCTCTC
Second: CCTTCGTA
The “PBM E-score” value of the first is lower: 0.162 for the first, 0.292 for the second.

First: ACTTCGTC
Second: GCTTCGGA
The “PBM E-score” value of the first is higher: 0.227 for the first, 0.0157 for the second.

Going from GCTTCGTA to ACTTCGTA, the “PBM E-score” value falls from 0.313 to 0.297.

First: ACTTCGTG
Second: CCGACACC
The “PBM E-score” value of the first is higher: 0.0796 for the first, -0.195 for the second.

Going from ATTTTTGC to TACAGGCA, the “PBM E-score” value rises from 0.113 to 0.119.

Compared with AGCTACAA, GAGAAGGA is lower in “PBM E-score” value: -0.101 for the first, -0.18 for the second.

Going from ATATCAAA to CCTCCGCC, the “PBM E-score” value falls from 0.0352 to -0.059.

First: ACGTACGG
Second: AAGTACGA
The “PBM E-score” value of the first is higher: 0.328 for the first, 0.151 for the second.

Going from ACGTACGC to AGGTACGA, the “PBM E-score” value falls from 0.114 to 0.0832.

Going from ACGTACGT to CCGTACGG, the “PBM E-score” value falls from 0.335 to 0.29.

Going from ACGTACAT to ACGTACGA, the “PBM E-score” value rises from 0.244 to 0.335.

First: ACGTACAG
Second: CAGCGGAC
The “PBM E-score” value of the first is higher: -0.0233 for the first, -0.105 for the second.

Going from AGCGAGAT to CCGTATGA, the “PBM E-score” value rises from 0.0588 to 0.408.

First: ACGTATGG
Second: CCGTATGC
The “PBM E-score” value of the first is higher: 0.136 for the first, 0.0398 for the second.

First: ACGTATGC
Second: GCGTATGA
The “PBM E-score” value of the first is lower: 0.014 for the first, 0.0421 for the second.

Compared with ACGTATGA, CGAGTTAG is lower in “PBM E-score” value: 0.332 for the first, 0.148 for the second.

Compared with ACTAGAAA, ATACGGAA is higher in “PBM E-score” value: -0.0186 for the first, 0.299 for the second.

First: ATACGGAT
Second: ATACGGAC
The “PBM E-score” value of the first is higher: 0.297 for the first, 0.142 for the second.

First: ATACGGAG
Second: CTACGGAA
The “PBM E-score” value of the first is lower: 0.0972 for the first, 0.139 for the second.

Compared with TTACGGAA, CAAAATCA is higher in “PBM E-score” value: 0.124 for the first, 0.173 for the second.

Compared with GCACAGCC, ATTTCTTG is higher in “PBM E-score” value: -0.204 for the first, 0.167 for the second.

Going from ACAGAATC to AATTAATA, the “PBM E-score” value rises from -0.0766 to 0.302.

First: AATTAATT
Second: CACTAATA
The “PBM E-score” value of the first is lower: 0.00666 for the first, 0.255 for the second.

First: AACTAATA
Second: TATTAATA
The “PBM E-score” value of the first is higher: 0.306 for the first, 0.00602 for the second.

Compared with TACTAATA, ACTCCACC is lower in “PBM E-score” value: 0.0826 for the first, 0.032 for the second.

Going from ATCGGTCC to TCGTGACA, the “PBM E-score” value rises from -0.295 to 0.354.

Compared with TCGTGAGA, CCGTGAAA is higher in “PBM E-score” value: 0.263 for the first, 0.381 for the second.

First: CCGTGACA
Second: ACGTGACG
The “PBM E-score” value of the first is higher: 0.363 for the first, 0.201 for the second.

Going from TCGTGAAA to CCGTGAAG, the “PBM E-score” value falls from 0.205 to 0.136.

First: ACGTGACC
Second: CCGTGACC
The “PBM E-score” value of the first is lower: 0.0122 for the first, 0.157 for the second.

Compared with CCGTGACG, ACGTGACA is higher in “PBM E-score” value: 0.198 for the first, 0.355 for the second.

With ACGTGACT the “PBM E-score” value was 0.174.
